Source: PubChem BioAssay (National Center for Advancing Translational Sciences (NCATS))
TDP1 cell CPT – growth inhibition of DT40 Tdp1-/-;hTDP1 cells with camptothecin (screen for TDP1 inhibitors) | Potency, µM (series often up to 46.2 µM), inactives show at the top dose activity change, negative = growth inhibition, hits mostly inhibitors | chicken DT40 Tdp1-/-;hTDP1 cells + 20 nM CPT, ATP luminescence, 48 h | hit rate 12% among 420,000; further: potency means the concentration at half of the fitted maximal effect; on the % scale 0 is the no-effect control and ±100 the full control effect; nearly all actives have a fitted effect of over 55% in size
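Cell growth measured by CellTiter-Glo luminescence after a minimum 48 h, 37 C compound exposure with 20 nM CPT in Tdp1-knockout DT40 cells stably expressing hTDP1, seeded 400/well; qHTS titration format.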
ClpP mod – qHTS Assay for Activators of ClpP; hit rate 1.9% among 340,000; purified B. subtilis ClpP, FRET peptide cleavage, 20 min; AID 651965, 2013; ATP-dependent Clp protease proteolytic subunit (Bacillus subtilis (strain 168)), P80244; Potency, µM (series often up to 57.5 µM), for inactives: top-dose activity change, negative = active; active means well fitted falling curve with a large enough effect; inconclusive means small, poorly fitted or top-dose-only effect; inactive means no such curve, though single readings can be large or run the other way; further: potency means the concentration at half of the fitted maximal effect; the source files actives as falling curves though it sought activators and does not explain the sign; nearly all actives have a fitted effect of over 65% in size
Target sequence (P80244 whole entry, looked up): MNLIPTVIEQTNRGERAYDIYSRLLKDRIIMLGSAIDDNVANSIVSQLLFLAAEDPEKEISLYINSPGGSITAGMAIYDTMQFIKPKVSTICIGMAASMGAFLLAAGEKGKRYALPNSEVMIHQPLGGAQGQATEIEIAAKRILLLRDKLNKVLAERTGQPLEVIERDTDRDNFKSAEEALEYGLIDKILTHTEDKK
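Purified B. subtilis ClpP, 10 microg/mL final in Tris/HCl pH8 with KCl, BSA, glycerol and Tween-20, cleaved an Abz/nitrotyrosine-quenched decapeptide. Fluorescence (ex 320, em 430) was read at 0 and 20 min at room temperature. Delta was normalized to 5.8 microM ADEP and DMSO/no-enzyme controls.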
D3 ag – D3 dopamine receptor (human) agonism; P35462; AID 652048; max activation, %; D3R DiscoveRx beta-arrestin cells, luminescence, 90 min; hit rate 0.58% among 410,000; in the data active means max activation above about 30%; further: 0% is about no effect
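Agonist-mode cell screen: cells plated at 1500/well and incubated overnight at 37 °C, then exposed to library compounds for 90 min at 37 °C. Detection reagent was added for 30–60 min at room temperature, and luminescence was read.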
D3 antag – D3 dopamine receptor (human) antagonism | P35462 | D3R cells, DiscoveRx beta-arrestin luminescence, antagonist mode; stronger effect = lower value | max response, negative = inhibition, % | hit rate 2.5% among 360,000; in the data active means max response below about -50%; inconclusive means no clear call, values can overlap the other calls; further: on the % scale 0 is the no-effect control and ±100 the full control effect
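Cells plated overnight at 1500 cells/well, then exposed to library compounds with dopamine controls for 90 minutes at 37 degrees C. DiscoveRx reagent added for 30–60 minutes at room temperature; luminescence read, quantitative HTS format.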
TDP1 cell noCPT – qHTS for Inhibitors of human tyrosyl-DNA phosphodiesterase 1 (TDP1): qHTS in cells in absence of CPT | Potency, µM (series often up to 46.2 µM), without a hit: at the top dose activity change, negative = growth inhibition, usual class: inhibitors | hit rate 15% among 420,000 | DT40 Tdp1-/- hTDP1 cells, no CPT, ATP luminescence, 48 h; further: potency means the concentration at half of the fitted maximal effect; on the % scale 0 is the no-effect control and ±100 the full control effect; nearly all actives have a fitted effect of over 55% in size
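Compound effects on proliferation are scored in DT40 Tdp1-/-;hTDP1 cells in the absence of CPT. ATP levels (CellTiter-Glo luminescence) are recorded after a ≥48 hr, 37 °C incubation.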
IL1B secr inh – inflammasome signaling inhibition, IL-1 beta readout. THP-1 LPS/ATP IL-1B secretion, AlphaLISA, 16 h; stronger effect = lower value. activity change, % at 57.5 µM. hit rate 4.7% among 360,000. AID 743279; in the data active means activity change below about -50%; inconclusive means mostly about -30% to -49%; further: on the % scale 0 is the no-effect control and ±100 the full control effect
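THP-1 cells pretreated 1 hr with compounds (up to 57.5 uM final), then stimulated with LPS (250 ng/mL final) plus ATP (1.25 mM final); secreted IL-1B measured by AlphaLISA after 16 hr, decreased signal indicating inhibition.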
The depositor's hits bear a star. Rows were chosen to be rich in hits. Some 21% of all compounds tested hit in one or more screens of this group. Unless noted, the call rests on the fitted dose curve; in most records, active means well fitted inhibition curve with a large enough effect; inconclusive means small, poorly fitted or top-dose-only effect; inactive means flat fitted curve, though single readings scatter.

`O=C(CSc1ncnc2c1cnn2-c1ccccc1)NCC1CCCO1` (stereo not drawn) gave TDP1 cell CPT inconclusive, ClpP mod -1.9%, D3 ag -1.9, D3 antag 8.8, TDP1 cell noCPT inconclusive and IL1B secr inh -11.1.
O=C(NCCc1ccccc1)c1ccc(-c2ccc(F)cc2)o1 was read as TDP1 cell CPT 3.2%, D3 ag 11.3, D3 antag 5.8, TDP1 cell noCPT -5.7% and IL1B secr inh -53.6*.
For CCc1ccc(-c2nc(CN3CCC(C(=O)NCCc4ccc(OC)c(OC)c4)CC3)c(C)o2)cc1 the results were TDP1 cell CPT 16.4µM*, ClpP mod -2.5%, D3 ag 0.3, D3 antag -8.6, TDP1 cell noCPT inconclusive and IL1B secr inh -54.2*.
Screening Cc1ccc(C2=NO[C@@](CC(=O)O)(C(=O)Nc3ccc4c(c3)OCCO4)C2)cc1 returned TDP1 cell CPT 7.7%, D3 ag 95.4*, D3 antag -0.5, TDP1 cell noCPT -12.4% and IL1B secr inh 25.7.
Cn1c(=O)c(C(=O)NNC(=O)c2cccc(Cl)c2)c(O)c2ccccc21 was read as TDP1 cell CPT 18.4µM*, D3 ag 7.2, D3 antag 3.3, TDP1 cell noCPT 13µM* and IL1B secr inh inconclusive.
`O=S(=O)(c1ccccc1)N1CCC2(CCCN(c3cccc(-c4ccccc4)c3)C2)CC1` gave TDP1 cell CPT 5.3% and TDP1 cell noCPT -29.1%.
CCOCCCN(C)C1CCN(C(=O)c2oc3ccccc3c2NC(=O)c2ccc(F)cc2)CC1 was read as TDP1 cell CPT inconclusive, ClpP mod -6.6%, D3 ag -23.7, D3 antag inconclusive, TDP1 cell noCPT -8.7% and IL1B secr inh -2.1.
For COc1ccc(OC)c(NC(=O)CSc2n[nH]c(-c3cccnc3)n2)c1 the results were TDP1 cell CPT -14.3%, D3 ag -1.8, D3 antag -8.3, TDP1 cell noCPT -23.9% and IL1B secr inh 73.7.
CCc1ccc(N(C(=O)c2csnn2)C(C(=O)NC(C)(C)C)c2cccnc2)cc1 (stereo not drawn) was read as TDP1 cell CPT -4.0%, D3 ag 15.1, D3 antag 6.5, TDP1 cell noCPT -13.5% and IL1B secr inh -10.1.
`CN(C)c1nc(/C=C(\C#N)C(N)=O)c(Cl)n1-c1ccc(F)cc1` gave TDP1 cell CPT 16.4µM*, ClpP mod 0.4%, D3 ag 2.2, D3 antag 5.8, TDP1 cell noCPT 20.6µM* and IL1B secr inh -98.1*.
Screening C#CCN(C[C@@H](CC(C)C)NC(=O)OC(C)(C)C)S(=O)(=O)c1ccc(Br)cc1F returned TDP1 cell CPT inconclusive, ClpP mod 0.7%, D3 ag -1.5, D3 antag -24.3, TDP1 cell noCPT inconclusive and IL1B secr inh -6.5.
`Cc1ccc(NC(=O)C2CCN(S(=O)(=O)c3c(C)noc3/C=C/c3ccco3)CC2)cc1C` gave TDP1 cell CPT inconclusive, ClpP mod -8.6%, D3 ag -11.3 and TDP1 cell noCPT 13µM*.
For CN(Cc1ccco1)c1ncncc1-c1cccc(NS(C)(=O)=O)c1 the results were TDP1 cell CPT -17.6% and TDP1 cell noCPT -17.7%.
`CC(C)C(NC(=O)Cc1ccccc1)C(=O)N1CCN(c2cccc(Cl)c2)CC1` (stereo not drawn) gave TDP1 cell CPT 4.61µM*, ClpP mod 1.6%, D3 ag 6.9, D3 antag 0.5, TDP1 cell noCPT 3.26µM* and IL1B secr inh -4.2.
Screening CC(C)CCn1nnnc1CN1CCN(c2ccc(F)cc2)CC1 returned TDP1 cell CPT 1.8%, D3 ag -17.7, D3 antag inconclusive, TDP1 cell noCPT inconclusive and IL1B secr inh 0.0.
